As usually defined, the inhibition is the drop in the measured response relative to a control, in per cent.

“And” between values parts separate entries of the source, which are not always exact repeats. Equal values may be shown once. Among all 290,000 compounds or so, about 11,000 (3.8%) were called active.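 How the source made its calls: active means mean replicate inhibition above about 79%, with every replicate also reaching it (limit read from the data); inconclusive means only one of the two criteria met; inactive means mean below limit and not every replicate reaching it.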 The list comes from a sample in which actives are over-represented; it also holds similar structures and randomly drawn compounds. Some structures have more than one record in an assay (separate samples or runs), and their calls can disagree.

For the test, the target named is FAD-linked sulfhydryl oxidase ALR (Homo sapiens) (UniProt P55789). Description: inhibitors of human ALR sulfhydryl oxidase, primary screen, biochemical, H2O2 detection, HRP-luminol luminescence, single point (AID 485317). The conditions noted are these: purified ALR, DTT oxidation, stronger effect = higher value, concentration not given here.
FAD-linked sulfhydryl oxidase ALR (Homo sapiens), sequence (P55789 whole entry, looked up): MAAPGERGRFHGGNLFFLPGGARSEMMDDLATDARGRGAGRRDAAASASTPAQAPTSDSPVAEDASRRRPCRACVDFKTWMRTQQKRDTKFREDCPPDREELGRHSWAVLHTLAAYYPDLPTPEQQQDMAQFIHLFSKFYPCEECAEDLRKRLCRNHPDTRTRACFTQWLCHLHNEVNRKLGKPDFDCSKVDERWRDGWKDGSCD
With `COc1ccc(Nc2cc(Cl)ccc2C(=O)O)cn1`, the inhibition is 98.7% (active).

On to `O=S(=O)(c1cccc(-c2nnc3n2CCCCC3)c1)N1CCOCC1`, for which the inhibition was -3.91% (inactive).

On to `CC(C)(C)OC(=O)C[C@@H]1C/C=C\C[C@@H](CC(=O)N[C@H](CO)Cc2ccccc2)C(=O)NC[C@@H](c2ccccc2)OC1=O`, for which the inhibition was -0.924% (inactive).

With `Cc1cccc(NS(=O)(=O)c2ccc(C)c(C(=O)NCC(c3ccccc3)N(C)C)c2)c1` (stereo not drawn), the inhibition was -16.5% (inactive).

Turning to `COc1ccc(S(=O)(=O)N(C)C[C@H]2Oc3c(NC(=O)Nc4ccc5c(c4)OCO5)cccc3C(=O)N([C@H](C)CO)C[C@@H]2C)cc1`, the inhibition was -7.29% (inactive).

For `CN(C)S(=O)(=O)c1cccc(-c2nn(-c3ccccc3)cc2/C=C2\SC(=S)N(CC(=O)O)C2=O)c1`, the inhibition is 95.8% (active).

Regarding `Cc1ccc(NC(=O)COc2coc(CN3CCc4ccccc4C3)cc2=O)cc1Cl`, the inhibition is -8.1% (inactive).

As to `Cc1cccc(NS(=O)(=O)c2ccc(C)c(C(=O)NCc3cccnc3)c2)c1`, the inhibition was -5.85% (inactive).

With `O=C(NCc1ccccc1Cl)C(=O)NCC1CCCN1S(=O)(=O)c1cccs1` (stereo not drawn), the inhibition was -7.66% (inactive).

`CN(Cc1ccccc1)C(=O)COC(=O)/C=C/c1ccc2c(c1)OCO2`: the inhibition is 0.927% (inactive).

On to `O=C(Nc1ccccc1N1CCCC1)c1ccc2ccccc2c1`, for which the inhibition is 77% (active).

As to `Cn1ccnc1SCC(=O)Nc1ccc2c(c1)OCCO2`, the inhibition was 47.8% (inactive).

In the case of `COc1ccc(C(=O)NCC(c2ccco2)N2CCc3ccccc32)cc1OC` (stereo not drawn), the inhibition is 72.4% (inactive).

On to `Oc1cc2c(cc1O)CN(C(=S)NCCc1ccc(Cl)cc1)CCC2`, for which the inhibition is 97.9% (active).

For the compound `CCOC(=O)C1(O)CC(C)=NN1C(=O)c1cccc(Br)c1` (stereo not drawn), the inhibition is -4.22% (inactive).

As for `COc1ccccc1S(=O)(=O)NCc1ccc(C(=O)N(C)Cc2ccc(F)cc2)cc1`, the inhibition was -4.34% (inactive).

In the case of `CCn1nnc2cc(C(=O)Nc3ccc(C(=O)OC(C)C)cc3)ccc21`, the inhibition is -0.266% (inactive).

Regarding `Cc1cc(OCCCCOc2ccc(C#N)cc2)ccc1[N+](=O)[O-]`, the inhibition was 3.02% (inactive).

`Oc1[nH]c2ccc(Br)cc2c1N=Nc1nn[nH]n1`: the inhibition was 89.8% (active).

Consider `CCCCn1c(N)c(N(CCOC)C(=O)c2cccc(OCc3ccccc3)c2)c(=O)[nH]c1=O`, for which the inhibition is -0.129% (inactive).

For `COc1cc(OC)cc(C(=O)NCC(=O)OCC(=O)NC(C)CCc2ccccc2)c1` (stereo not drawn), the inhibition was -4.51% (inactive).

As to `O=C(NCc1ccccc1)c1onc(CSc2ccncc2)c1C(=O)NCc1ccccc1`, the inhibition is -5.05% (inactive).

`CN(C)c1ccc(/C=N\S(=O)(=O)c2ccccc2)cc1`: the inhibition is 0.19% (inactive).

`O=C(COC(=O)c1ccco1)Nc1ccc(Cl)cn1`: the inhibition was -2.69% (inactive).

In the case of `COc1ccc2c(CC(=O)NNC(=O)c3ccccc3F)coc2c1`, the inhibition was -9.32% (inactive).

With `CCOc1ccc(CCNC(=O)COC(=O)c2c(OC)cccc2OC)cc1OCC`, the inhibition was -5.28% (inactive).

As for `CN(CC(=O)NNC(=O)CNC(=O)c1ccccc1Cl)S(=O)(=O)c1ccc(Cl)cc1`, the inhibition was -3.96% (inactive).

Regarding `COC(=O)c1ccc(NC(=O)CSc2nnc(CNc3ccc(OC)cc3)n2C)cc1`, the inhibition was -7.45% (inactive).

With `COc1ccc2cc(CCl)c(Cl)nc2c1`, the inhibition is 98% (active).

On to `O=C(CSCc1ccc([N+](=O)[O-])cc1)NCCSCc1ccccc1`, for which the inhibition is -10.2% (inactive).

As to `CCN1C(=O)[C@H]2[C@@H](c3ccc(-c4ccc(F)cc4)cc3)N[C@@](Cc3ccccc3)(C(=O)OC)[C@H]2C1=O`, the inhibition was -2.13% (inactive).

Regarding `COc1ccc(-c2csc(NC(=O)COC(=O)c3ccc(Br)o3)n2)cc1`, the inhibition was 53.6% (inactive).

As to `CCCOc1ccc(Cn2ccnc2)cc1[N+](=O)[O-]`, the inhibition is -2.35% (inactive).

`CCOC(=O)N1CCN(C(=O)c2ccc3c(c2)N(Cc2ccc(C)cc2)CCS3)CC1`: the inhibition is 93.4% (active).

On to `CCC(=O)N1CCN=C1SCc1ccc(F)cc1`, for which the inhibition was 98.7% (active).

On to `COc1ccc(CNC(=O)/C(C#N)=C/c2cccc(OC)c2OC)cc1`, for which the inhibition is 12.6% (inactive).

With `O=C(Cn1c[n+](CC(=O)c2ccc([N+](=O)[O-])cc2)cn1)c1ccc([N+](=O)[O-])cc1`, the inhibition was -22% (inactive) and 98.8% (active).

As to `CCCC(=O)N(CCc1ccccc1)Cc1nc2ccccc2c(=O)[nH]1`, the inhibition was -7.51% (inactive).

`CCOc1ccc(-c2nc(C)sc2CC(=O)O)cc1`: the inhibition is -6.6% (inactive).

`O=C(NC(=S)Nc1ccc(Br)cc1F)C1CCCCC1`: the inhibition is -2.71% (inactive).

As for `Cc1c(O)c(C)c2c(c1O)C(=O)C[C@@H](c1ccccc1)O2`, the inhibition was 2.46% (inactive).

`COc1ccc(/C=N/NC(=O)c2ccncc2)cc1CN1CCCc2ccccc21`: the inhibition is 93.5% (active).

Turning to `CC1(c2ccccc2)NC(=O)N(CC(=O)N2CC(=O)Nc3ccccc32)C1=O` (stereo not drawn), the inhibition is -7.27% (inactive).

For `O=C(CN1CCN(c2ccc(Cl)cc2)CC1)N1CCCC1`, the inhibition is 97.8% (active).

As for `O=C(NC1CCCCCC1)C1CCN(C(=O)c2ccc(Cl)cc2)CC1`, the inhibition was 0.152% (inactive).

Regarding `Cc1cccc(-c2nc(Nc3ccc(O)cc3)c3ccccc3n2)c1`, the inhibition is 6.09% (inactive).

Take `CCCCN(C(=O)c1ccc2ccccc2c1)c1c(N)n(CCCC)c(=O)[nH]c1=O`: the inhibition is -4.16% (inactive).

For the compound `CCc1nnc(NS(=O)(=O)c2ccc(NC(=S)NC(=O)c3cccs3)cc2)s1`, the inhibition is 63.2% (inactive).

Regarding `COc1ccc(CNC(=O)CNC(=O)c2sc3ccccc3c2Cl)cc1OC`, the inhibition was -4.54% (inactive).

Regarding `C=CCn1c(SCC(=O)NCCCO)nc2sc3c(c2c1=O)CCC3`, the inhibition is -4.11% (inactive).

In the case of `O=C(NNC(=S)Nc1ccc(Br)cc1Cl)c1ccco1`, the inhibition is 82.2% (active).

As for `Cc1ccc(S(=O)(=O)NCC(=O)N2CCN(c3ccccn3)CC2)cc1`, the inhibition is 3.32% (inactive).

In the case of `COc1ccc(C)cc1NC(=O)CCCN1C(=O)NC(C)(C)C1=O`, the inhibition was 0.111% (inactive).

Turning to `Cc1ccc(NC(=O)C/C(N)=N/O)cc1Cl`, the inhibition was -7.95% (inactive).

With `COc1cc(/C=N/O)cc(Br)c1OCc1cccc(Cl)c1`, the inhibition was -0.717% (inactive).

Turning to `COc1ccc(C(=O)NC(=S)NC2CCCCC2)cc1`, the inhibition is 3.44% (inactive).

For the compound `CC(C)(C)NS(=O)(=O)NC(=O)C1=C(N2CCCC2)COC1=O`, the inhibition is 2.74% (inactive).

`COC(=O)c1ccc(C(NC(=O)OCc2ccccc2)/C(C)=C/[C@@H](C)C(=O)NCc2ccc(OC)c(OC)c2)cc1` (stereo partly drawn): the inhibition was -2.17% (inactive).

For `O=C(NCCCO)c1cc2c([nH]c3ccccc32)c(-c2ccc(F)cc2)n1`, the inhibition is 98% (active).

Take `COc1ccc(C2=NN(c3ccccc3)C(c3cccs3)C2)cc1` (stereo not drawn): the inhibition was -4.89% (inactive).

Consider `CCOc1ccc2ccccc2c1/C=N/NC(=O)c1c(C)cc(C)[nH]c1=O`, for which the inhibition is -4.32% (inactive).

In the case of `O=C(c1ccc(Cl)s1)N(Cc1nnc(-c2ccccc2Cl)o1)C1CC1`, the inhibition is -3.36% (inactive).

As to `COc1ccc(-c2c3c(=O)n(C)c(=O)n(C)c3cn2-c2cccc(OC)c2)cc1`, the inhibition is -5.98% (inactive).

Consider `O=C(Nc1ccc(C(F)(F)F)cc1)c1cccc(-n2cnnn2)c1`, for which the inhibition was -5.63% (inactive).

In the case of `Cc1ccc(-c2cc(=O)[nH]c(NCc3ccccc3)n2)cc1`, the inhibition is -7.47% (inactive).

As for `CCCCOC(=O)CNc1nnc(SCC(=O)OCC)[nH]c1=O`, the inhibition is 100% (active).

As for `O=C(NCC1(N2CCCCC2)CCCCC1)c1ccc(NS(=O)(=O)c2ccc(F)cc2)cc1`, the inhibition is 7.5% (inactive).

Consider `CCCCSc1[nH]c(=O)c(C(=O)OCC)cc1C#N`, for which the inhibition was 90% (active).

Turning to `CC(C)(C)Nc1c(-c2cccs2)nc2ccccn12`, the inhibition was 98.7% (active).

For `Cc1ccc(CSCC(=O)N(C)CC(=O)Nc2cccc(F)c2)cc1`, the inhibition is -16.3% (inactive).

For `CC(C)NC(=O)N1CCN(c2ccncc2S(=O)(=O)N2CCCCC2)CC1`, the inhibition is -2.12% (inactive).

With `O=C(CSc1ncnc2sccc12)N1CCN(C(=O)c2cccs2)CC1`, the inhibition was 3.8% (inactive).

Regarding `Cc1ccc(CNC(=O)c2c(-c3ccccc3)noc2C)cc1`, the inhibition was -6.06% (inactive).

For `CNS(=O)(=O)c1cnccc1N1CCN(c2cccc(C)c2)CC1`, the inhibition was 98.6% (active).

As for `CN1CCN(C(=O)/C(=C\c2cccs2)NC(=O)c2cccs2)CC1`, the inhibition was 9.55% (inactive).

As for `COc1cc(C2C(C(=O)c3cccs3)=C(O)C(=O)N2CCN2CCOCC2)ccc1OCCC(C)C` (stereo not drawn), the inhibition is -0.637% (inactive).

Turning to `O=C(CCC(=O)c1cccs1)Nc1nc2ccccc2s1`, the inhibition is -15.5% (inactive).

With `O=C(Oc1ccc(-c2nnco2)cc1)c1ccc(F)c(S(=O)(=O)N2CCOCC2)c1`, the inhibition is -0.68% (inactive).

In the case of `COc1ccc(/C=N/Nc2nc3ccccc3o2)cc1OC`, the inhibition is -12.6% (inactive).

Consider `CC(C)n1ncc2c(C(=O)Nc3ccc(CC#N)cc3)cc(C3CC3)nc21`, for which the inhibition is -14.1% (inactive).

On to `Cc1ccc(CC2C(=O)N(c3ccc(F)cc3)C(=O)C2C)cc1` (stereo not drawn), for which the inhibition was 1.22% (inactive).

`COc1ccc(CNC(=O)C2CCCC2)cc1`: the inhibition is -0.518% (inactive).

In the case of `CN1C(=O)c2ccc(NC(=O)c3c(F)c(F)c(F)c(F)c3F)cc2C1=O`, the inhibition is -3.79% (inactive).

For `O=C(O)c1cccc(S(=O)(=O)Nc2ccc(O)cc2Sc2nc3ccccc3s2)c1`, the inhibition was 98.9% (active).

For `Cc1oc2c(C)c3oc(=O)c(CC(=O)N[C@@H](CC(C)C)C(=O)N[C@@H](Cc4ccccc4)C(=O)O)c(C)c3cc2c1C`, the inhibition is 40.1% (inactive).

Turning to `Nn1c(SCC(=O)Nc2ccc3c(c2)CCC3)nnc1C1CC1`, the inhibition was 98.6% (active).

Consider `Cc1nc2ccccc2c(=O)n1-c1ccc(NS(=O)(=O)c2ccc(F)cc2F)cc1`, for which the inhibition was -10.6% (inactive).

Take `S=C(NCCc1ccccc1)Nc1ccccc1`: the inhibition was 12.6% (inactive).

For the origin of these results see PubChem BioAssay AID485317 (Broad Institute, 2010).
